High-throughput results: PubChem, National Center for Advancing Translational Sciences (NCATS)
The sample as a whole holds a higher share of hits than the screen did.
ALOX12 inh: Primary qHTS assay for inhibitors of human arachidonate 12S-lipoxygenase (ALOX12): Round 2; Polyunsaturated fatty acid lipoxygenase ALOX12 (Homo sapiens), P18054; purified 12hLO, xylenol orange hydroperoxide absorbance; Potency, µM (series often up to 108 µM), for inactives: at the highest dose activity change, negative = inhibition, actives largely listed as inhibitors; 1.1% of 580,000 active; AID 1671190, 2021; further: on the % scale 0 is the no-effect control and ±100 the full control effect
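Purified human 12hLO at 150 nM in 25 mM Hepes, 0.01% Triton X-100, pH 7.0, preincubated 15 min at room temperature with compound. Reaction started with 40 uM arachidonic acid, 30 min at room temperature. Hydroperoxide measured by Fe-xylenol orange, 573/405 nm absorbance ratio.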
G9a inh: qHTS Assay for Inhibitors of Histone Lysine Methyltransferase G9a | 8.8% of 350,000 active | Histone-lysine N-methyltransferase EHMT2 (Homo sapiens), Q96KQ7 | G9a H3K9 monomethylation, AlphaScreen, 2 h | Potency, µM (series often up to 102 µM), inactives show at the highest dose activity, negative = inhibition, most hits filed as inhibitors; further: on the % scale 0 is the no-effect control and ±100 the full control effect; nearly all actives have a fitted effect of over 75% in size
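AlphaScreen read-out: biotin-H3K9 peptide (500 nM) methylation by 20 nM enzyme with 20 uM SAM, 2 h at room temperature after 15 min compound preincubation; anti-monomethyl H3K9 antibody plus donor/acceptor beads, 10 min dark.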
GRP78 ERSR act: qHTS for Inducers of the Endoplasmic Reticulum Stress Response (ERSR) in Human Glioma: qHTS; U87-MG GRP78 promoter luciferase reporter, 16 h; Potency, µM, for the others: at the top dose activation, most hits filed as activators; 0.02% of 420,000 active; AID 602332, 2012; further: series mostly up to about 76 µM; % of control where 0% means no effect; nearly all actives have a fitted effect of over 35% in size
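ERSR induction read as luciferase luminescence (Bright-Glo, 10 min at room temperature) in stably transfected human U87-MG glioma cells exposed to compounds for 16 h, using GRP78 as sensor.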
VDR inhibitor: Inhibitors of the vitamin D receptor (VDR): qHTS; Potency, µM, for inactives: max response, negative = inhibition, actives largely listed as inhibitors; 0.93% of 400,000 active; Vitamin D3 receptor (Homo sapiens), P11473; VDR-SRC2-3 peptide fluorescence polarization, 2 h; further: on the % scale 0 is the no-effect control and ±100 the full control effect
Target sequence (P11473 whole entry, looked up): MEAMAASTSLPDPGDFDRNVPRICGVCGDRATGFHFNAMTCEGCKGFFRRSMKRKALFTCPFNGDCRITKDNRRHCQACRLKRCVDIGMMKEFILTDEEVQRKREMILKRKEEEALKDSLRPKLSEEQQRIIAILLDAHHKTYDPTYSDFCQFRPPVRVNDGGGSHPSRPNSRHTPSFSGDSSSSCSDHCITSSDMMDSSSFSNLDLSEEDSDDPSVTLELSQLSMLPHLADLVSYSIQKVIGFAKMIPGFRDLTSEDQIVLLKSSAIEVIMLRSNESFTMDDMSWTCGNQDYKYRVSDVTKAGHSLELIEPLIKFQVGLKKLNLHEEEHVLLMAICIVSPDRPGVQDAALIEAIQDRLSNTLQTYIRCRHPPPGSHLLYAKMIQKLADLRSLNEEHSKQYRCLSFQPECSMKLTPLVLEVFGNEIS
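Measured by FP: displacement of SRC2-3 coactivator peptide from VDR by library compounds, following a two-hour ambient incubation.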
Sfp inh: qHTS Assay for Inhibitors of Bacillus subtilis Sfp phosphopantetheinyl transferase (PPTase); Potency, µM, inactives show largest response in the series, negative = inhibition, most hits filed as inhibitors; Biochemical Sfp PPTase activity, qHTS; 3.5% of 310,000 active; 4'-phosphopantetheinyl transferase ffp (Bacillus subtilis), Q9F4F7;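 further: the enzyme is Sfp with the accession as filed and its product quenches rhodamine fluorescence; 0% = enzyme reaction without inhibitor and -100% = no enzyme wells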
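Fluorescence-quenching assay with 15 nM Sfp, 5 uM rhodamine-CoA and 12.5 uM BHQ-2-labelled ybbR peptide in pH 7.6 Hepes/MgCl2 buffer. Enzyme was pre-incubated with compound for 15 min at room temperature. Rate was taken from the 30-min fluorescence change (525/598 nm).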
Starred values were filed as active, the others as inactive; ? = inconclusive; . = no result shown; [ ] = remark or other dose. The call rests on the fitted dose curve; in most records, active means well fitted curve in the direction sought with a large enough effect; inconclusive means small, poorly fitted or top-dose-only effect, or another doubt; inactive means no such curve, though single readings can be large; an effect the other way counts as inactive or inconclusive. Potency means the concentration at half of the fitted maximal effect.

SMILES	ALOX12 inh	G9a inh	GRP78 ERSR act	VDR inhibitor	Sfp inh
COc1ccc(-c2nc3cc(C(C)C)ccc3o2)cc1NC(=O)COc1ccc([N+](=O)[O-])cc1	-0.1%	.	.	.	.
CC(C)(C#N)C(=O)NCc1ccccc1OCc1ccccc1	0.0%	.	.	.	.
CC1CCc2nc3ccc(S(=O)(=O)N4CCC(C(=O)NCc5ccccc5Cl)CC4)cc3c(C(=O)O)c2C1 (configuration not stated)	?	?	5.1%	11.2%	11.5%
OCc1cn(-c2ccccc2)nc1-c1cc2ccccc2o1	1.8%	.	4.2%	30.5%	56.2µM*
O=C(N/N=C/C1CC=CCC1)C1CC1c1ccccc1 (configuration not stated)	33.4%	.	.	.	.
COc1ccc(Sc2ccc(/C=C3\C(=O)NN(c4ccccc4)C3=O)o2)cc1	28.2µM*	10µM*	-3.3%	?	-13.5%
COc1ccc(C(=O)NNC(=O)Cc2nc3nc(C)cc(C)n3n2)cc1	-1.8%	0.355µM*	-1.4%	-13.7%	-15.9%
CCc1n[nH]c(=S)n1/N=C/c1cccc2ccccc12	?	1.58µM*	-0.9%	-16.8%	-16.7%
COc1ccc2oc3ccccc3c(=O)c2c1	7.7%	8.0%	0.0%	-8.3%	6.0%
c1ccc(-c2nc(C3CCOCC3)no2)c(OC2CCN(C3CCCC3)C2)c1 (configuration not stated)	67.0%	.	.	.	.
O=C(O)CCCNc1cc(N2CCN(C(=O)c3ccco3)CC2)c2noc3c2c1C(=O)c1ccccc1-3	18.6%	10µM*	2.8%	9.1%	-3.3%
NC(=O)C1CCCN(Cc2ccc(Cl)cc2)C1 (configuration not stated)	?	3.55µM*	-7.8%	4.8%	-2.2%
Cc1n[nH]c(=O)n1-c1ccc(C(C)(C)C)cc1	0.2%	17.9%	3.8%	12.5%	20.9%
Cc1n[nH]c(=O)c2c(NC(=O)COC(=O)COc3cccc(Br)c3)oc(C)c12	0.6%	17.8µM*	-5.2%	-17.0%	.
Cc1ccc(-n2c(-c3cccc(C)c3)n[nH]c2=S)cc1	?	-126.8%	-0.6%	-10.4%	-7.6%
Cc1sc2ncnc(NCCN3CCOCC3)c2c1C	0.0%	8.91µM*	-6.1%	-14.0%	-24.1%
C=CCNC(=S)Nc1ccc(C(N)=O)cc1	-18.1%	?	-2.6%	-12.9%	-1.5%
Fc1ccccc1C1c2cccn2CCN1C(=S)Nc1ccc(Br)cc1 (configuration not stated)	?	25.1µM*	-3.7%	0.6%	20.1%
COc1ccc(C(=O)N2CCC(C(=O)Nc3ccc(OC)c(OC)c3)CC2)cc1	6.3%	-4.5%[59 µM]	-0.9%	27.7%	89.1µM*
O=C(NNc1ccc([N+](=O)[O-])cc1[N+](=O)[O-])c1ccco1	.	39.8µM*	-1.4%	-19.0%	-14.8%
Cc1ccc(-n2nc3c(c2NC(=O)c2ccc(Br)o2)CSC3)c(C)c1	8.91µM*	39.8µM*	-4.5%	5.6%	?
Cc1ccc2[nH]c(O)c(N=Nc3ccccc3C)c2c1	?	8.91µM*	-2.1%	?	35.5µM*
CC(C)(C)c1cc(N/C=C/C(=O)C(F)(F)F)cc(C(C)(C)C)c1	-27.3%	.	.	.	.
Cc1c(CN2CCC(CO)(CCOc3ccccc3)CC2)[nH]c2c(Cl)cccc12	?	50.1µM*	-18.1%	-2.5%	-23.1%
CCCS(=O)(=O)c1ncc(Cl)c(C(=O)N(Cc2ccccc2)Cc2ccco2)n1	-21.7%	?	-10.8%	22.4µM*	.
SMILES	ALOX12 inh	G9a inh	GRP78 ERSR act	VDR inhibitor	Sfp inh
Cc1cc(O)c(C(=O)/C=C/c2ccccc2)cc1Cl	5.4%	.	.	.	.
COC(=O)c1cccc(NC(=S)NCc2ccco2)c1	-23.1%	.	1.7%	4.4%	-12.4%
CCOc1cc2nc(-c3ccc(OC)c(OC)c3)nc(N3CCCC(C)C3)c2cc1OC (configuration not stated)	-17.4%	.	.	.	.
CCn1c(C(=O)NC2CCN(CC(=O)NC(C)C)CC2)cc2ccccc21	8.6%	.	.	.	.
Cc1cccc(N2CCc3c2nc2ccc(Br)cc2c3N)c1	?	?	2.7%	-8.0%	12.6µM*
CC(C)(C)c1ccc(C(=O)NNC(=O)c2ccc(Cl)cc2)cc1	9.6%	-5.1%[59 µM]	-3.6%	-7.3%	14.4%
